Experimental data taken from PubChem BioAssay.
The source made the active and inactive calls.

Columns and labels:
[1] = molecular target: Albumin (Bos taurus) (UniProt P02769); assay: bovine serum albumin binders on microarray, profiling panel, artefact control for SMM control protein annotation, biochemical, small-molecule microarray, Alexa647 label, 635/667 nm fluorescence (AID 1118); conditions: BSA-A647 binding, fluorescence 635 nm, higher = more signal;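 note: score merges 667 nm emission intensity and signal-to-noise per printed compound spot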
[2] = small-molecule microarray binders of probe aXIP, primary screen, biochemical, NeuroSMM set, 635/667 nm fluorescence (AID 1119); conditions: higher = more signal, called active from +8 up or from −8 down;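 note: probe is the protein aXip251-270 applied at 1 µg/mL to compound-printed slides; binding of probe to printed compounds measured as 667 nm fluorescence plus signal to noise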
[3] = small-molecule binders of probe aNOTCH3, primary screen, biochemical, small-molecule microarray, 635/667 nm fluorescence (AID 1120); conditions: higher = more signal;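 note: probe is a biotin-tagged antibody raised against NOTCH3 rather than NOTCH3 protein; score merges spot fluorescence near 667 nm with spot signal to noise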
[4] = small-molecule binders of probe aNOTCH2, primary screen, biochemical, small-molecule microarray, 635/667 nm fluorescence (AID 1121); conditions: higher = more signal;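 note: score merges feature fluorescence read at 667 nm with its signal to noise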
[5] = molecular target: Carbonic anhydrase 2 (Homo sapiens) (UniProt P00918); assay: CAII small-molecule binders, profiling panel, biochemical, small-molecule microarray, Alexa647-labelled CAII (AID 1122); conditions: CAII-A647 binding fluorescence, higher = more signal
[6] = COS7 lysate on small-molecule microarray, probe aHis, 635 nm (AID 1123); conditions: COS7 cell lysate, fluorescence, higher = more signal;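 note: z-score combines 667nm fluorescence intensity with signal-to-noise per printed compound spot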
[7] = compound binding in COS7 lysate, probe aLAP1, primary screen, cell lysate, small-molecule microarray (AID 1124); conditions: probe aLAP1, fluorescence, higher = more signal;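 note: lysate comes from COS7 cells expressing LAP1 and is applied at 0.3 µg/mL; score merges spot fluorescence near 667 nm with signal-to-noise over triplicate slides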
[8] = system: Sam68 (KHDRBS1); assay: Sam68 small-molecule binders, primary screen, biochemical, small-molecule microarray, 635 nm fluorescence (AID 1125); conditions: small-molecule microarray binding, higher = more signal;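 note: score merges 667 nm channel intensity with signal to noise over triplicate slides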
[9] = system: Chordin-like protein 2 (CHRDL2); assay: CHRDL2 small-molecule binders, primary screen, biochemical, small-molecule microarray, 635 nm fluorescence (AID 1126); conditions: small-molecule microarray binding, fluorescence 635 nm; higher = more signal;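 note: printed compound slides probed with Chrdl2 protein at 4 µg/mL for 1 h at 4 C; score merges 667 nm emission intensity with signal to noise over three replicate slides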
[10] = molecular target: Concanavalin-A (Canavalia ensiformis) (UniProt P02866); assay: ConA small-molecule binders, primary screen, artefact control for SMM control protein annotation, biochemical, small-molecule microarray, Alexa647 label, 635 nm (AID 1127); conditions: ConA-A647 binding fluorescence, higher = more signal;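 note: z combines 667 nm emission intensity with signal-to-noise across three replicate slides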
Sequence of Concanavalin-A (Canavalia ensiformis) (P02866 whole entry, looked up): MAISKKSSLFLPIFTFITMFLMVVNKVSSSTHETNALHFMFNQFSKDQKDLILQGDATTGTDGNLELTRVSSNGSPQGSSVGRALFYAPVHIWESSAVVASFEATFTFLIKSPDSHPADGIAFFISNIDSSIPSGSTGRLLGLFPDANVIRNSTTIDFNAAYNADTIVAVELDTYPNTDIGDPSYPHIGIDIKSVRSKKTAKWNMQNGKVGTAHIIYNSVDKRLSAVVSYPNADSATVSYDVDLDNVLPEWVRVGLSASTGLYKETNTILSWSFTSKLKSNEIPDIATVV

Sequence of Albumin (Bos taurus) (P02769 whole entry, looked up): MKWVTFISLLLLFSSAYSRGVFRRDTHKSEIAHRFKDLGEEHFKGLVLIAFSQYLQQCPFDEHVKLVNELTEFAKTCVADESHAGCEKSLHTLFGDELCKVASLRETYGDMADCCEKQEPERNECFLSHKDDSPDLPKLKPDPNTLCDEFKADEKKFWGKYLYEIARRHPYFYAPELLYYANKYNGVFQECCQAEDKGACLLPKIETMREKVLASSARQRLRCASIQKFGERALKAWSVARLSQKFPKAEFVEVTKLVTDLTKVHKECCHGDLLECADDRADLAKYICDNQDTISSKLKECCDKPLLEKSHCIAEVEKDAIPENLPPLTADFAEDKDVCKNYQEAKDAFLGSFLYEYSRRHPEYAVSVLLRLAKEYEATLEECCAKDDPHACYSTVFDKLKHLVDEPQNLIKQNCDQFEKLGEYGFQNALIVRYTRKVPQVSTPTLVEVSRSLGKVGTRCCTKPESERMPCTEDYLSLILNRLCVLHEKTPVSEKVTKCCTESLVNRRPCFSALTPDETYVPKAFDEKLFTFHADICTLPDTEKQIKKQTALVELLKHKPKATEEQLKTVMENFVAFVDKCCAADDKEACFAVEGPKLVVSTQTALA

Compound | composite z-score [1] | composite Z-score [2] | composite z-score [3] | composite z-score [4] | composite z-score [5] | composite z-score [6] | composite z-score [7] | composite z-score [8] | composite z-score [9] | composite z-score [10]
Cc1ccccc1C(O)C1C=CC2C(=O)N(C)C(=O)C2N1Nc1ccccc1 (stereo not given) | 1 | 0.0032 (inactive) | 0.0674 | -0.0168 | 0.821 | 2.05 | 0.415 | 1.23 | -0.345 | 1.15
COC(=O)c1ccc(C23CC2(C(NP(=O)(c2ccccc2)c2ccccc2)c2ccccc2)C3)cc1 (stereo not given) | 0.982 | 0.117 (inactive) | 0.325 | 0.359 | 0.819 | 2.8 | 1.02 | 0.921 | -1.12 | 0.484
O=C(O)[C@H]1C[C@H]2C(=O)NCC(=O)N2[C@H]1c1ccc(O)cc1 | 0.346 | 0.289 (inactive) | 0.791 | -0.0761 | 0.688 | 0.921 | 0.0741 | 0.0505 | 1.26 | 0.482
[N-]=[N+]=Nc1ccccc1[C@H]1OC(c2ccc(OCCCO)cc2)=N[C@@]1(CCS(=O)(=O)c1ccccc1)C(=O)O | 0.622 | 0.254 (inactive) | -0.0647 | 0.0278 | 0.419 | 2.77 | 0.425 | 0.0569 | -0.378 | 0.475
CC(C)c1ccc(NN2C(C(O)c3c(F)cccc3Cl)C=CC3C(=O)N(c4ccccc4)C(=O)C32)cc1 (stereo not given) | 0.913 | -0.193 (inactive) | 0.704 | 0.395 | 0.187 | 2.26 | 0.584 | 1.14 | -0.297 | 1.11
O=C1O[C@H](c2ccccc2)[C@H](c2ccccc2)N2[C@H]1[C@@H](C(=O)O)[C@]1(C(=O)Nc3ccc(C#CC4(O)CCCCCC4)cc31)[C@H]2c1ccc(OCCO)cc1 | 0.906 | -0.0503 (inactive) | 0.0876 | -0.0727 | 0.672 | 2.58 | 0.78 | 1.29 | -0.862 | 1.06
CS(=O)(=O)CCOC(=O)C1=CC(c2ccc(CO)cc2)=CC(C2CC2)N(Cc2cc3c(cc2Br)OCO3)C=C1C(=O)OCCS(C)(=O)=O (stereo not given) | 0.381 | -0.0662 (inactive) | 0.143 | -0.0902 | 0.618 | 2.29 | 0.487 | 1.3 | 0.37 | 0.927
CC(C)=CCCC(C)=CC(O)C1C=CC2C(=O)N(c3ccccc3)C(=O)C2N1Nc1ccccc1 (stereo not given) | 0.977 | -0.0662 (inactive) | 0.461 | 0.251 | 0.646 | 1.52 | 0.78 | 1.27 | -0.0528 | 1.14
CCOC(=O)C1=C[C@@H](CC)N(S(=O)(=O)c2ccc(C)cc2)[C@H]1c1ccccc1 | 0.874 | 0.339 (inactive) | 0.0539 | 0.0572 | 0.526 | 1.35 | 0.83 | 1.29 | 0.0777 | 1.1
C=C(COC)/C(=C/C[C@H](OC(=O)c1ccncc1)c1cccc(OCCO)c1)c1cc(C(=O)OC)ccc1OC | 0.374 | 0.415 (inactive) | -0.0006 | -0.146 | 0.697 | 0.75 | 0.343 | 0.908 | -0.386 | -0.163
NCCCCCCNC(=O)[C@H]1C[C@H]2C(=O)NCC(=O)N2[C@H]1c1cccc(OCCO)c1 | -0.512 | 0.727 (inactive) | -0.0311 | -0.153 | 0.536 | 1.07 | 0.295 | 1.29 | 1.37 | 1.1
COc1ccc([Si](C)(C)[C@@H]2[C@@H](CCn3cc([C@H](O)c4ccccc4)nn3)O[C@]3(C(=O)N(Cc4ccc(N5C(=O)c6cccc7cccc5c67)cc4)c4ccccc43)[C@H]2C)cc1 | 0.033 | -0.196 (inactive) | -0.13 | -0.155 | 0.403 | 0.791 | 0.017 | 0.268 | -0.177 | -0.13
N[C@@H](Cc1ccccc1)Cn1cc(-c2ccccc2)nn1 | 0.656 | -0.254 (inactive) | 0.0879 | -0.053 | -0.062 | 0.281 | 0.954 | 0.406 | 0.53 | -0.109
COCC(=C=CC[C@@H](O)c1ccc(CO)o1)CCO | -0.606 | 0.111 (inactive) | -0.215 | -0.118 | 0.349 | -0.185 | 1.51 | 0.101 | 0.689 | 0.188
[N-]=[N+]=NCc1ccccc1[C@@H]1OC(c2ccc(OCCCO)cc2)=N[C@]1(Cc1ccccc1N=[N+]=[N-])C(=O)NCc1ccccc1 | 0.753 | -0.0079 (inactive) | 0.111 | 0.0427 | 0.42 | 1.25 | 0.272 | 1.26 | 0.16 | 0.815
O=C1C2C=CC(C(O)c3ccc(-c4ccccc4)s3)N(n3cnnc3)C2C(=O)N1Cc1ccccc1 (stereo not given) | -0.314 | -0.34 (inactive) | 0.0519 | -0.0467 | 0.465 | 0.942 | 0.253 | 0.145 | -0.42 | 0.615
COC(=O)c1ccc(OC)c(/C=C\CC(OC(C)=O)c2ccccc2)c1 (stereo not given) | 0.652 | -0.192 (inactive) | -0.276 | -0.149 | 0.971 | 0.718 | -0.0984 | -0.215 | 1.1 | 1.15

Compound | composite z-score [1] | composite Z-score [2] | composite z-score [3] | composite z-score [4] | composite z-score [5] | composite z-score [6] | composite z-score [7] | composite z-score [8] | composite z-score [9] | composite z-score [10]
COc1ccc(C#Cc2ccc3c(c2)[C@]2(C(=O)N3)[C@H](C(=O)NC[C@H](O)c3ccccc3)[C@H]3C(=O)O[C@H](c4ccccc4)[C@H](c4ccccc4)N3[C@@H]2c2ccccc2OCCO)cc1 | 0.566 | 0.29 (inactive) | 0.175 | -0.0157 | 0.575 | 1.8 | 1.03 | 1.29 | 0.469 | 1.14
CC(C)(C)OC(=O)CC[C@]1(C(=O)N2CCCCC2)N=C(c2ccc(OCCCO)cc2)O[C@H]1c1ccccc1N=[N+]=[N-] | 0.657 | 2.33 (inactive) | 0.128 | -0.0391 | 0.528 | 2.05 | -0.0995 | 1.25 | -0.292 | 1.19
COC(=O)[C@@]1(Cc2ccccc2)[C@H]2c3cc(C(=O)N(C)C)n(Cc4cc(C)n(C)n4)c3C[C@H]2CN1C(=O)c1ccccc1 | 1 | -0.138 (inactive) | 0.718 | 0.258 | 0.931 | 2.63 | 0.993 | 0.812 | -0.979 | 0.711
O=C1O[C@@H](c2ccccc2)[C@@H](c2ccccc2)N2[C@@H](c3ccc(OCCO)cc3)[C@]3(C(=O)Nc4ccc(C#CC5=CCCCC5)cc43)[C@@H](C(=O)O)[C@H]12 | 0.953 | 0.556 (inactive) | 0.206 | 0.0588 | 0.499 | 0.866 | 0.711 | 1.3 | 0.0501 | 1.16
CC(C)Cc1ccc(CN2CC[C@@H](NS(=O)(=O)c3ccccc3)C2)cc1 | -0.623 | 0.119 (inactive) | -0.187 | -0.173 | -0.114 | 0.48 | 0.0054 | 0.532 | 0.449 | -0.36
CCCNC(=O)[C@@H]1c2ccccc2C(=O)N(Cc2ccccc2)[C@H]1c1ccc(CO)cc1 | -0.271 | 0.842 (inactive) | 0.0631 | -0.0715 | 0.202 | 1.1 | -0.036 | 0.22 | -0.592 | 1.01
COc1ccc(C(O)C2C=CC3C(=O)N(c4ccccc4)C(=O)C3N2Nc2ccc([N+](=O)[O-])cc2)cc1OCc1ccccc1 (stereo not given) | 0.927 | -0.114 (inactive) | 1.33 | 0.708 | 0.591 | 1.53 | 1.22 | 1.16 | 0.471 | 1.14
CC=CC(O)C1C=CC2C(=O)N(c3ccccc3)C(=O)C2N1Nc1ccc(C(C)C)cc1 (stereo not given) | 0.98 | 0.609 (inactive) | 0.271 | 0.0751 | 0.641 | 3.26 | 0.3 | 1.3 | 0.0045 | 1.11
O=c1cccc(C=Cc2ccccc2)o1 | -0.828 | 0.0786 (inactive) | -0.178 | -0.126 | -0.228 | -0.386 | 0.224 | -0.0848 | -1.58 | -0.514
COC(=O)[C@@]1(Cc2ccc(OC)cc2)[C@H]2c3cc(C(=O)N4CCCC4)n(Cc4ccccn4)c3C[C@H]2CN1C(=O)c1ccccc1 | 0.939 | -0.832 (inactive) | 0.277 | 0.246 | 0.82 | 1.55 | 0.285 | 1.31 | -0.761 | 0.906
COCCOC(=O)N1C(=O)[C@@]2(c3cc(C#CCNC(N)=O)ccc31)[C@H](c1ccc(O)cc1)N1[C@H](c3ccccc3)[C@H](c3ccccc3)OC(=O)[C@H]1[C@@H]2C(=O)NC[C@H](O)c1ccccc1 | -0.302 | 0.297 (inactive) | 0.108 | -0.0165 | 0.044 | 0.956 | 0.608 | 1.13 | 1.38 | 1.16
Cc1ccc(F)cc1S(=O)(=O)N[C@@H]1CCN(Cc2ccc(-c3ccccc3)cc2)C1 | 0.413 | -0.569 (inactive) | -0.126 | -0.0598 | 0.482 | 0.249 | 0.625 | 0.581 | 0.776 | -0.0888
COCCOC(=O)N1C(=O)[C@@]2(c3cc(C#CCNC(N)=O)ccc31)[C@H](C(=O)N1CCc3cc(OC)c(OC)cc3C1)[C@H]1C(=O)O[C@H](c3ccccc3)[C@H](c3ccccc3)N1[C@@H]2c1ccc(OCCO)cc1 | -0.717 | 0.202 (inactive) | 0.289 | -0.186 | 0.225 | 0.423 | 0.406 | 0.398 | 0.286 | 1.09
COCC(=C=CC[C@H](O)c1ccc(OCCO)cc1)C[C@H](O)c1cc(Cl)cc(Cl)c1O | -0.679 | -0.566 (inactive) | 0.114 | -0.122 | 0.718 | -1.65 | 0.359 | 1.17 | 0.923 | 0.661
Cc1ccccc1C(O)C1C=CC2C(=O)N(C)C(=O)C2N1N1CCCCC1 (stereo not given) | 0.992 | -0.118 (inactive) | 0.36 | 0.21 | 0.793 | 2.92 | 0.996 | 1.32 | 0.642 | 1.09
C=CCOC(=O)[C@@H]1[C@H]2C(=O)O[C@H](c3ccccc3)[C@H](c3ccccc3)N2[C@H](c2ccc(OCCOC(=O)[C@@H]3C[C@@H]4C(=O)NCC(=O)N4[C@@H]3c3cccc(OCCO)c3)cc2)[C@@]12C(=O)Nc1ccc(I)cc12 | -0.991 | -0.0135 (inactive) | -0.0835 | -0.0242 | 0.501 | 1.59 | 0.875 | 1.3 | 0.926 | 0.964
